The nature of this experiment: chemical genetic growth profiling, strain panel (AID 1159580).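 Note: tested at 20 µM; growth read once vehicle control cultures reached saturation at 30 °C; 1 = growth at the plate median or of vehicle wells; lower values mean less growth of the strain.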 The conditions noted are these: S. cerevisiae deletion strains, growth OD.
The mark [1] stands for this setting: locus YAL040C, strain CLN3, hits give low values.
The mark [2] stands for this setting: locus YCL061C, strain MRC1 (second series), hits give low values.
The mark [3] stands for this setting: locus YDR363W, strain ESC2, hits give low values.
Setting [4] is: locus YER002W, strain NOP16, hits give low values.
Where [5] appears, read: locus YMR307W, strain GAS1, hits give low values.
Where [6] appears, read: locus YNL175C, strain NOP13, hits give low values.
[7] abbreviates: locus YNL197C, strain WHI3, hits give low values.
The mark [8] stands for this setting: locus YNL224C, strain SQS1, hits give low values.
[9] abbreviates: locus YNL322C, strain KRE1, hits give low values.
Setting [10] is: locus YOR083W, strain WHI5 (second series), hits give low values.
Where [11] appears, read: locus YPL241C, strain CIN2, hits give low values.
The mark [12] stands for this setting: locus YNL153C, strain GIM3, hits give low values.
Setting [13] is: locus YMR263W, strain SAP30, hits give low values.
Where [14] appears, read: locus YNL128W, strain TEP1, hits give low values.
Where [15] appears, read: locus YPL055C, strain LGE1, hits give low values.
Setting [16] is: locus YGR229C, strain SMI1, hits give low values.
Where [17] appears, read: locus YDR150W, strain NUM1, hits give low values.
The mark [18] stands for this setting: locus YGR078C, strain PAC10, hits give low values.
[19] abbreviates: locus YJR075W, strain HOC1, hits give low values.
The mark [20] stands for this setting: locus YAL013W, strain DEP1, hits give low values.

Drawing on PubChem BioAssay AID1159580 (chemical genetic matrix, 2015), this text covers normalized growth for ten compounds.

The whole screen tested about 5,500 compounds, of which about 2,000 (36%) were called active. Roughly 18% stayed inconclusive and do not appear here. The list shows a part of the results. Unmarked numbers belong to inactive results. Cut-off read from the data, not from the text of the source: active = normalized growth mostly below about 0.91 (no sharp cut-off); inconclusive = no clear call, values can overlap the other calls; inactive = mostly above about 0.92.

On to `Cc1cccc(C2CN(C)CCc3c2cc(O)c(O)c3Cl)c1` (stereo not drawn), for which the normalized growth by setting is: under setting [1], 1.01; under setting [2], 0.988; under setting [3], 1; under setting [4], 1.01; under setting [5], 1.01; under setting [6], 1.01. In addition, the normalized growth is 1.01 under setting [7]; 1.01 under setting [8]; 0.973 under setting [9]; 1.01 under setting [10]; 0.996 under setting [11].

On to `C=CCN1CCc2c(cc(O)c(O)c2Br)[C@@H](c2ccccc2)C1`, for which the normalized growth reads like this: under setting [1], 1.03; under setting [3], 0.8 (active); under setting [4], 1; under setting [12], 0.945; under setting [6], 1.04; under setting [7], 0.98. The normalized growth by setting is: under setting [8], 1.02; under setting [10], 0.987; under setting [11], 0.122 (active).

In the case of `Oc1ccc(C2CNCCc3c2cc(O)c(O)c3Cl)cc1` (stereo not drawn), the normalized growth reads like this: under setting [1], 0.987; under setting [2], 0.986; under setting [3], 1.03; under setting [4], 0.997; under setting [13], 0.994; under setting [5], 1.02. The normalized growth was 0.984 under setting [14]; 0.935 under setting [12]; 1 under setting [6]; 0.977 under setting [7]; 1.06 under setting [8]; 1.02 under setting [9]. Further, the normalized growth was 0.965 under setting [10], 0.989 under setting [15] and 0.981 under setting [11].

On to `CN1CCc2cc(Cl)c(O)cc2[C@@H](c2ccccc2)C1`, for which the normalized growth under setting [1] was 1.01; the normalized growth under setting [2] is 1; the normalized growth under setting [3] was 1.01; the normalized growth under setting [4] was 1.04; the normalized growth under setting [16] was 1.03; the normalized growth under setting [5] was 0.993. Besides, the normalized growth reads like this: under setting [12], 1.02; under setting [6], 1.01; under setting [7], 0.995; under setting [8], 1.01; under setting [10], 1.03; under setting [15], 0.995.

Take `Oc1cc2c(c(Cl)c1O)CCNCC2c1ccccc1` (stereo not drawn): the normalized growth under setting [1] was 0.985; the normalized growth under setting [2] is 0.985; the normalized growth under setting [17] was 0.925 (active); the normalized growth under setting [3] is 0.977; the normalized growth under setting [4] was 0.978; the normalized growth under setting [18] was 0.995. For the same compound, the normalized growth by setting is: under setting [19], 0.875 (active); under setting [13], 1.01; under setting [5], 0.988; under setting [12], 0.967; under setting [6], 1.02; under setting [7], 1.01. For the same compound, the normalized growth runs as follows: under setting [8], 1.04; under setting [9], 0.981; under setting [10], 1.01; under setting [15], 0.57 (active); under setting [11], 0.981.

Regarding `CN1CCc2cc(O)c(O)cc2C(c2ccccc2)C1` (stereo not drawn), the normalized growth was 1.02 under setting [20]; 1 under setting [1]; 0.997 under setting [2]; 1.02 under setting [3]; 1 under setting [4]; 1 under setting [13]. The normalized growth is, setting by setting: under setting [5], 0.998; under setting [14], 1; under setting [12], 1.01; under setting [6], 1.01; under setting [7], 1.01; under setting [8], 1. Further, the normalized growth is, setting by setting: under setting [9], 1; under setting [10], 1.01; under setting [11], 1.

In the case of `C=CCN1CCc2c(cc(O)c(O)c2Cl)C(c2ccccc2)C1` (stereo not drawn), the normalized growth is 0.917 under setting [20]; 0.992 under setting [1]; 0.934 (active) under setting [2]; 0.907 (active) under setting [17]; 0.891 under setting [3]; 0.996 under setting [4]. Besides, the normalized growth is, setting by setting: under setting [13], 0.995; under setting [5], 0.993; under setting [12], 0.911; under setting [6], 0.981; under setting [7], 0.904; under setting [8], 1.04. For the same compound, the normalized growth is, setting by setting: under setting [9], 0.754 (active); under setting [10], 0.958.

For the compound `CN1CCc2c(cc(O)c(O)c2Cl)C(c2cccc(Cl)c2)C1` (stereo not drawn), the normalized growth by setting is: under setting [1], 1.07; under setting [2], 0.945; under setting [3], 0.962; under setting [4], 1.01; under setting [19], 0.837 (active); under setting [5], 0.993. Further, the normalized growth runs as follows: under setting [6], 1; under setting [7], 0.991; under setting [8], 1.01; under setting [9], 0.917; under setting [10], 0.982; under setting [15], 0.466 (active). The normalized growth under setting [11] was 0.927 (active).

For the compound `C=CCN1CCc2cc(O)c(O)cc2C(c2ccccc2)C1` (stereo not drawn), the normalized growth runs as follows: under setting [20], 0.95; under setting [1], 1.06; under setting [2], 0.979; under setting [3], 0.994; under setting [4], 1.02; under setting [18], 1.01. In addition, the normalized growth under setting [16] is 0.917; the normalized growth under setting [13] is 1; the normalized growth under setting [5] was 1; the normalized growth under setting [14] was 1.02; the normalized growth under setting [12] was 1.01; the normalized growth under setting [6] is 1.02. Further, the normalized growth is 1.02 under setting [7], 1 under setting [8], 0.966 under setting [9] and 1.02 under setting [10].

As to `O=C(CC[N+](=O)[O-])OC[C@H]1O[C@@H](O)[C@H](OC(=O)CC[N+](=O)[O-])[C@@H](OC(=O)CC[N+](=O)[O-])[C@@H]1OC(=O)CC[N+](=O)[O-]`, the normalized growth is 1.04 (locus YBR021W, strain FUR4, hits give low values); 1.02 (locus YBR229C, strain ROT2, hits give low values); 1.01 (locus YCL029C, strain bik1, hits give low values); 1.08 (locus YDL035C, strain GPR1, hits give low values); 1.18 (locus YDL074C, strain BRE1, hits give low values); 1.02 (locus YDL101C, strain DUN1, hits give low values). Also, the normalized growth runs as follows: (locus YDL185W, strain tfp1, hits give low values) 1.01; (locus YDL192W, strain arf1, hits give low values) 1.03; (locus YDR101C, strain arx1, hits give low values) 1.01; under setting [17], 1.03; (locus YDR162C, strain NBP2, hits give low values) 1.05; (locus YDR318W, strain mcm21, hits give low values) 1.03. Moreover, the normalized growth runs as follows: (locus YDR388W, hits give low values) 0.999; (locus YDR502C, strain sam2, hits give low values) 1.02; (locus YEL061C, strain CIN8, hits give low values) 1.03; (locus YER110C, hits give low values) 0.998; (locus YER155C, strain BEM2, hits give low values) 1.01; (locus YER167W, strain BCK2, hits give low values) 1.02. For the same compound, the normalized growth is, setting by setting: (locus YGL078C, strain dbp3, hits give low values) 1; (locus YGL086W, strain mad1, hits give low values) 1.01; (locus YGL248W, strain PDE1, hits give low values) 1.05; (locus YGR135W, strain pre9, hits give low values) 1.01; (locus YGR252W, strain gcn5, hits give low values) 1.04; (locus YHR030C, strain SLT2, hits give low values) 1.02. For the same compound, the normalized growth is 0.998 (locus YHR079C, strain IRE1 (second series), hits give low values); 1.01 (locus YHR094C, strain hxt1, hits give low values); 1.04 (locus YHR129C, strain ARP1, hits give low values); 1.02 (locus YHR200W, strain rpn10, hits give low values); 1.04 (locus YIL066C, strain RNR3, hits give low values); 1.13 (locus YIL073C, strain SPO22, hits give low values). Further, the normalized growth is, setting by setting: (locus YIL125W, strain kgd1, hits give low values) 1; (locus YIR030C, strain dcg1, hits give low values) 1.03; (locus YJL095W, strain BCK1, hits give low values) 1.08; (locus YJL134W, strain LCB3, hits give low values) 1.02; (locus YJL168C, strain set2, hits give low values) 1.01; (locus YJL187C, strain SWE1 (second series), hits give low values) 1.04. The normalized growth was 0.993 (locus YKL009W, strain mrt4, hits give low values); 1 (locus YKL068W, hits give low values); 1.01 (locus YKL085W, strain MDH1 (second series), hits give low values); 1.01 (locus YKL085W, strain MDH1, hits give low values); 1.07 (locus YKR001C, strain vps1, hits give low values); 1.23 (locus YLR039C, strain RIC1, hits give low values). For the same compound, the normalized growth (locus YLR058C, strain SHM2, hits give low values) was 1.03; the normalized growth (locus YLR102C, strain apc9, hits give low values) is 0.991; the normalized growth (locus YLR268W, strain sec22, hits give low values) was 1.04; the normalized growth (locus YLR330W, strain CHS5, hits give low values) was 1.03; the normalized growth (locus YLR342W, strain FKS1 (second series), hits give low values) was 1.06; the normalized growth (locus YLR371W, strain rom2, hits give low values) is 1.02. The normalized growth is, setting by setting: (locus YLR418C, strain cdc73, hits give low values) 1.15; (locus YML016C, strain PPZ1, hits give low values) 1.02; (locus YML032C, strain rad52, hits give low values) 0.999; (locus YML124C, strain tub3, hits give low values) 1.02; (locus YMR078C, strain ctf18, hits give low values) 1.01; (locus YMR223W, strain ubp8, hits give low values) 1.02. Moreover, the normalized growth by setting is: under setting [5], 1.24; (locus YNL067W, strain RPL9B, hits give low values) 1.02; under setting [12], 1.05; (locus YNL233W, strain BNI4, hits give low values) 1.08; (locus YNL250W, strain rad50, hits give low values) 0.995; (locus YNL271C, strain bni1, hits give low values) 1.01. Besides, the normalized growth by setting is: (locus YNL298W, strain CLA4, hits give low values) 1.01; (locus YNL307C, strain MCK1, hits give low values) 1.01; (locus YNR052C, strain pop2, hits give low values) 1; (locus YOL012C, strain htz1) 1.02; (locus YOL147C, strain pex11, hits give low values) 0.996; (locus YOR061W, strain CKA2, hits give low values) 1.02. Besides, the normalized growth was 1.02 (locus YOR069W, strain VPS5, hits give low values); 1.01 (locus YOR136W, strain idh2, hits give low values); 1 (locus YOR144C, strain elg1, hits give low values); 1.03 (locus YOR184W, strain ser1, hits give low values); 0.992 (locus YOR316C, strain cot1, hits give low values); 0.998 (locus YPR119W, strain clb2, hits give low values). The normalized growth was 1 (locus YPR141C, strain kar3, hits give low values); 1.01 (locus YPR163C, strain tif3, hits give low values); 1.02 (locus YPR167C, strain met16, hits give low values); 1.02 (strain wtn01, hits give low values).
